Screens deposited in PubChem BioAssay by several laboratories.
This is a sample that favours compounds with a hit; in the whole collection about 4.1% have one here.
TRPM1 prom inh: inhibitors of MITF-driven TRPM1 promoter in melanoma cells. SK-MEL-5 TRPM1 promoter luciferase, 24 h. inhibition, % at 12.5 µM. 330,000 tested, 0.83% active. AID 488899;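 active = mean inhibition across replicates of 60% or more, whatever share of single replicates reaches that level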
LMP1 NFkB inh: Epstein-Barr LMP1 NF-kappaB reporter inhibition. LMP1-induced NF-kappaB luciferase reporter cells, luminescence. inhibition, % at 12.5 µM. 350,000 tested, 0.69% active; in the data active = inhibition above about 41%;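 note: 0% = neutral control wells and 100% = reference inhibitor control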
Shn3 inh set2: inhibitors of Schnurri-3 3'UTR reporter in osteoblasts; Clone20 osteoblast Shn3 3'UTR firefly luciferase, 24 h; inhibition, % at 12.5 µM; 360,000 tested, 0.52% active; AID 588674;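 active = mean inhibition of at least 75% with every replicate also reaching 75%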;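 note: 0% = median of neutral control wells and 100% = pilot-screen positive control compound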
TWEAK Fn14 block: blocks TWEAK-Fn14 interaction in a reporter cell assay | TWEAK-stimulated Fn14 reporter cells, luciferase luminescence, 8 h | inhibition, % at 10 µM | 360,000 tested, 2% active; in the data active = inhibition above about 50%
Peg3 promoter: inhibitors of Peg3 promoter. HeLa PEG-Prom luciferase reporter, luminescence, overnight. inhibition, % at 20 µM. 360,000 tested, 1.7% active. AID 588405;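 active = inhibition of at least 50% at 20 µM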
TROY NFkB inh: blocks TROY-dependent signaling in reporter cells | Q293 LMP1-TROYcd NF-kB luciferase reporter, 4 h | inhibition, % at 10 µM | 360,000 tested, 0.98% active;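 active = compounds whose plate-normalised and pattern-corrected inhibition of the luciferase reporter signal at the single screening dose is 50% or more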
* = called active by the depositor.

Results for CCC(CC)C(=O)Nc1cc([N+](=O)[O-])ccc1Cl ?
TRPM1 prom inh: 11; LMP1 NFkB inh: -3; Shn3 inh set2: -16; TWEAK Fn14 block: 3; Peg3 promoter: -4; TROY NFkB inh: 8

What do the screens show for `CSc1ccc(NC(=O)Nc2cc(C)ccn2)cc1`?
TRPM1 prom inh: -34; LMP1 NFkB inh: 11; Shn3 inh set2: 20; TWEAK Fn14 block: 69*; Peg3 promoter: -137; TROY NFkB inh: 34

Results for CC1=CC(C)(C)Nc2ccc(OC(=O)CCN3C(=O)c4ccccc4C3=O)cc21 ?
TRPM1 prom inh: 22; LMP1 NFkB inh: -20; Shn3 inh set2: 53; TWEAK Fn14 block: 96*; Peg3 promoter: 104*; TROY NFkB inh: 26

What do the screens show for `Cc1[nH]c2ccccc2c1C1=NNC(=Nc2ccc(F)cc2)SC1`?
TRPM1 prom inh: 21; LMP1 NFkB inh: -28; Shn3 inh set2: 53; TWEAK Fn14 block: 55*; Peg3 promoter: 15; TROY NFkB inh: 25

How did COc1ccc2cc(C(=O)N3CCN(Cc4ccc5c(c4)OCO5)CC3)[nH]c2c1 do in these assays?
TRPM1 prom inh: 7; LMP1 NFkB inh: 14; Shn3 inh set2: 12; TWEAK Fn14 block: 6; Peg3 promoter: -23; TROY NFkB inh: 16

Results for CSc1ccc(C2NN=C(c3ccccc3)S2)cc1 (stereo unspecified) ?
TRPM1 prom inh: 29; LMP1 NFkB inh: 33; Shn3 inh set2: 37; TWEAK Fn14 block: 77*; Peg3 promoter: -88; TROY NFkB inh: 51*

How did COc1cc(/C=C2\SC(=N)N(c3ccc(F)cc3)C2=O)ccc1O do in these assays?
TRPM1 prom inh: -11; LMP1 NFkB inh: -3; Shn3 inh set2: -1; TWEAK Fn14 block: 52*; Peg3 promoter: 42; TROY NFkB inh: 14

Results for O=C(C[C@@H]1C/C=C\C[C@H](NC(=O)OCC2c3ccccc3-c3ccccc32)C(=O)O[C@H](c2ccccc2)CNC1=O)NCCO ?
TRPM1 prom inh: 6; LMP1 NFkB inh: 6; Shn3 inh set2: 33; TWEAK Fn14 block: -9; Peg3 promoter: -14; TROY NFkB inh: -15

How did CCN1/C(=C\C(=S)Nc2ccccc2)Sc2ccccc21 do in these assays?
TRPM1 prom inh: -12; LMP1 NFkB inh: -15; Shn3 inh set2: 38; TWEAK Fn14 block: 18; Peg3 promoter: -303; TROY NFkB inh: 11

What do the screens show for `O=C(c1cc2nc(-c3ccc(F)cc3)cc(C(F)(F)F)n2n1)N1CCCCC1c1cccnc1` (stereo unspecified)?
TRPM1 prom inh: 39; LMP1 NFkB inh: 5; Shn3 inh set2: 90*; TWEAK Fn14 block: 61*; Peg3 promoter: 12; TROY NFkB inh: 45

What do the screens show for `CCOC(=O)c1cccc(NC(=O)c2ccc3c(c2)OCO3)c1`?
TRPM1 prom inh: -53; LMP1 NFkB inh: -20; Shn3 inh set2: -33; TWEAK Fn14 block: -31; Peg3 promoter: -189; TROY NFkB inh: -32

What do the screens show for `COc1ccc(C(=O)C(CN2CCOCC2)c2ccccc2)cc1` (stereo unspecified)?
TRPM1 prom inh: 83*; LMP1 NFkB inh: inconclusive; Shn3 inh set2: 89*; TWEAK Fn14 block: 37; Peg3 promoter: 98*; TROY NFkB inh: 5

How did O=C(C[C@H]1C/C=C\C[C@H](NC(=O)OCC2c3ccccc3-c3ccccc32)C(=O)OC[C@H](Cc2ccccc2)NC1=O)N[C@H](CO)Cc1ccccc1 do in these assays?
TRPM1 prom inh: 2; LMP1 NFkB inh: -1; Shn3 inh set2: 20; TWEAK Fn14 block: -17; Peg3 promoter: 75*; TROY NFkB inh: -11

What do the screens show for `COc1cc(/C=C/C(=O)OCC(=O)N(CC(C)C)c2c(N)n(Cc3ccccc3)c(=O)[nH]c2=O)ccc1O`?
TRPM1 prom inh: 10; LMP1 NFkB inh: 6; Shn3 inh set2: 7; TWEAK Fn14 block: 6; Peg3 promoter: 5; TROY NFkB inh: -37

Results for Cc1cccc(N=Cc2ccccc2O)c1C ?
LMP1 NFkB inh: 3; Shn3 inh set2: 1; TWEAK Fn14 block: 38; Peg3 promoter: 3; TROY NFkB inh: -7

How did CCOc1ccc(CC(=O)Nc2nccs2)cc1OCC do in these assays?
TRPM1 prom inh: 11; LMP1 NFkB inh: 1; Shn3 inh set2: 9; TWEAK Fn14 block: -14; Peg3 promoter: -1; TROY NFkB inh: -6

Results for COc1ccc(/C=C/CN2CCC(CO)(Cc3ccccc3Cl)CC2)cc1 ?
TRPM1 prom inh: 1; LMP1 NFkB inh: -3; Shn3 inh set2: 14; TWEAK Fn14 block: 3; Peg3 promoter: 21; TROY NFkB inh: 6

How did Oc1c(N=NC(=S)Nc2ccccc2F)c2ccccc2n1Cc1ccccc1F do in these assays?
TRPM1 prom inh: 18; LMP1 NFkB inh: 48*; Shn3 inh set2: 31; TWEAK Fn14 block: 13; Peg3 promoter: 9; TROY NFkB inh: 18

How did CC(=O)/C(N=Nc1ccc2c(c1)OCCO2)=C(\C)O do in these assays?
TRPM1 prom inh: 11; LMP1 NFkB inh: -1; Shn3 inh set2: 57; TWEAK Fn14 block: 77*; Peg3 promoter: -25; TROY NFkB inh: 27

What do the screens show for `C[C@@H](NC(=O)c1nc[nH]c1C(=O)N[C@@H](CCCCNC(=O)OC(C)(C)C)C(=O)OC(C)(C)C)c1ccccc1`?
TRPM1 prom inh: 11; LMP1 NFkB inh: -16; Shn3 inh set2: -6; TWEAK Fn14 block: 5; Peg3 promoter: 21; TROY NFkB inh: 15

How did Cc1c(C(C)C)c(=O)n(-c2ccc(S(=O)(=O)N3CCOCC3)cc2)n1C do in these assays?
TRPM1 prom inh: 11; LMP1 NFkB inh: 0; Shn3 inh set2: -5; TWEAK Fn14 block: -7; Peg3 promoter: 12; TROY NFkB inh: -4

What do the screens show for `COc1ccc(C(C(=O)NC2CCCC2)N(C(=O)c2snc(-c3ccc(F)cc3)c2N)c2cccc(F)c2)cc1` (stereo unspecified)?
TRPM1 prom inh: 19; LMP1 NFkB inh: -68; Shn3 inh set2: 4; TWEAK Fn14 block: -88; Peg3 promoter: 51*; TROY NFkB inh: -32

How did O=C(Nc1ccc(-c2csc(Nc3cccc(C(F)(F)F)c3)n2)cc1)c1ccccc1 do in these assays?
TRPM1 prom inh: 16; LMP1 NFkB inh: -11; Shn3 inh set2: 46; TWEAK Fn14 block: 65*; Peg3 promoter: 26; TROY NFkB inh: -2

Results for COc1ccc(S(=O)(=O)N2CCCCCC2)cc1NC(=O)c1c2c(nc3ccccc13)CCN(Cc1ccccc1)C2 ?
TRPM1 prom inh: 1; LMP1 NFkB inh: -8; Shn3 inh set2: 11; TWEAK Fn14 block: 28; Peg3 promoter: 43; TROY NFkB inh: 14

Results for Cc1ccc(C(=O)NC2CCCCCCC2)c(Cl)c1 ?
TRPM1 prom inh: 12; LMP1 NFkB inh: 8; Shn3 inh set2: -6; TWEAK Fn14 block: 75*; Peg3 promoter: -41; TROY NFkB inh: 40

What do the screens show for `c1ccc(OCCCCn2cnc3ccccc32)cc1`?
TRPM1 prom inh: -9; LMP1 NFkB inh: 9; Shn3 inh set2: 45; TWEAK Fn14 block: 74*; Peg3 promoter: -33

How did COc1ccc(-c2cc3c(nn2)-c2ccccc2C3=O)cc1 do in these assays?
TRPM1 prom inh: 72*; LMP1 NFkB inh: 52*; Shn3 inh set2: 46; TWEAK Fn14 block: 92*; Peg3 promoter: 80*; TROY NFkB inh: 59*

Results for COc1ccc(OC)c2c1cc(C(=O)N[C@@H](Cc1ccccc1)C(=O)O)n2C ?
TRPM1 prom inh: 6; LMP1 NFkB inh: 1; Shn3 inh set2: 19; TWEAK Fn14 block: 9; Peg3 promoter: 14; TROY NFkB inh: 2
